# Screens: PubChem, National Center for Advancing Translational Sciences (NCATS)
# GRP78 ERSR act: induces the endoplasmic reticulum stress response in human glioma cells; U87-MG GRP78 promoter luciferase reporter, 16 h; Potency, µM, inactives show at the top dose activation, usual class: activators; 420,000 compounds, 0.02% hits; AID 602332; also: series mostly up to about 76 µM; % of control where 0% means no effect; nearly all actives have a fitted effect of over 35% in size
#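 Stably transfected U87-MG glioma cells carrying a GRP78-based luciferase sensor; 16 h compound incubation. Luminescence end-point read 10 min after Bright-Glo addition at room temperature.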
# 12-LOX inh: blocks human arachidonate 12S-lipoxygenase. Potency, µM (doses to about 108 µM), for the others: top-dose activity change, negative = inhibition, hits mostly inhibitors. 580,000 compounds, 1.1% hits. purified 12hLO, xylenol orange hydroperoxide absorbance. AID 1671190; also: % is scaled to controls: 0 for no effect and ±100 for the full control effect
# Target sequence (P18054 whole entry, looked up): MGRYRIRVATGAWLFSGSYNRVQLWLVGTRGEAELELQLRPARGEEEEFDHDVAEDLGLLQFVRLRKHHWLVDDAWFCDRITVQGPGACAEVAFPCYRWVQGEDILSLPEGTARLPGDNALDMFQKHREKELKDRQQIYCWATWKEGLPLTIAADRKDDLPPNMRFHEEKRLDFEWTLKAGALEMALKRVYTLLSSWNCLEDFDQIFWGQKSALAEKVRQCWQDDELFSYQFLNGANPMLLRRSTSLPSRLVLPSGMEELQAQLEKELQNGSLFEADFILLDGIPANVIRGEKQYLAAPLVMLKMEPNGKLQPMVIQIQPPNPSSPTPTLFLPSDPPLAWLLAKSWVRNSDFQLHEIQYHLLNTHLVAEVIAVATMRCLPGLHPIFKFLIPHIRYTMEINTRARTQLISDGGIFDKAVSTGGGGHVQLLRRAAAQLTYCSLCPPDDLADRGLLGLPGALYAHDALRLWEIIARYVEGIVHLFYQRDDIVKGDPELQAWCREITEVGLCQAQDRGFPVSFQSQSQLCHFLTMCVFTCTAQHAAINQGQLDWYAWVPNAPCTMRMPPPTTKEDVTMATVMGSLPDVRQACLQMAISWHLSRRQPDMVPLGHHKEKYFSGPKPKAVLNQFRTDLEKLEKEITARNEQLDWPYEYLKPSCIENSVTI
#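 Purified human 12hLO at 150 nM in 25 mM Hepes, 0.01% Triton X-100, pH 7.0, preincubated 15 min at room temperature with compound. Reaction started with 40 uM arachidonic acid, 30 min at room temperature. Hydroperoxide measured by Fe-xylenol orange, 573/405 nm absorbance ratio.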
# Sfp inh: blocks B. subtilis Sfp PPTase activity; Q9F4F7; Biochemical Sfp PPTase activity, qHTS; Potency, µM, for inactives: largest response in the series, negative = inhibition, hits mostly inhibitors; 310,000 compounds, 3.5% hits;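 also: the enzyme is Sfp with the accession as filed and its product quenches rhodamine fluorescence; 0% = enzyme reaction without inhibitor and -100% = no enzyme wells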
#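 Compounds were incubated with enzyme (final 15 nM) for 15 min at room temperature before substrate addition started the reaction. Fluorescence at 525 nm excitation, 598 nm emission was recorded immediately and after 30 minutes.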
# G9a inh: inhibitors of human histone lysine methyltransferase G9a; 350,000 compounds, 8.8% hits; Potency, µM (top dose mostly 102 µM), without a hit: top-dose activity, negative = inhibition, usual class: inhibitors; G9a H3K9 monomethylation, AlphaScreen, 2 h; also: % is scaled to controls: 0 for no effect and ±100 for the full control effect; nearly all actives have a fitted effect of over 75% in size
#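 AlphaScreen read-out: biotin-H3K9 peptide (500 nM) methylation by 20 nM enzyme with 20 uM SAM, 2 h at room temperature after 15 min compound preincubation; anti-monomethyl H3K9 antibody plus donor/acceptor beads, 10 min dark.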
# VDR inhibitor: vitamin D3 receptor (human) inhibition | VDR-SRC2-3 peptide fluorescence polarization, 2 h | Potency, µM, for the others: max response, negative = inhibition, actives largely listed as inhibitors | 400,000 compounds, 0.93% hits; also: % is scaled to controls: 0 for no effect and ±100 for the full control effect
#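 Signal is fluorescence polarization, reporting how far test compounds block the interaction of VDR with the SRC2-3 coregulator peptide after a 2 h room-temperature incubation.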
# Starred values were filed as active, the others as inactive; ? = inconclusive; / = no result shown; ! = not active in a repeat; [ ] = remark or other dose. Many of the other results were omitted from the sample, so hits are more common in it than they were. Calls follow the shape of the dose curve; as a rule, active = well fitted curve in the direction sought with a large enough effect; inconclusive = small, poorly fitted or top-dose-only effect, or another doubt; inactive = no such curve, though single readings can be large; an effect the other way counts as inactive or inconclusive. Potency is read from the fitted curve at half-maximal effect.
SMILES,GRP78 ERSR act,12-LOX inh,Sfp inh,G9a inh,VDR inhibitor
C=CCn1c(SCC(=O)O)nnc1-c1ccc(C(C)(C)C)cc1,-5%,?,6%,32µM*,-12%
NC(=O)CCNc1ccccc1,/,1%,/,/,/
O=C(CCN1C(=O)/C(=C/c2ccccc2)SC1=S)NC1CCS(=O)(=O)C1 (configuration not stated),2%,-10%,7%,58%,-15%
Cc1ccc(C(=O)N/C(=C\c2cccnc2)c2nc3ccccc3[nH]2)cc1,-4%,13%,12%,12%[59 µM],-18%
CSc1nc(Nc2ccccc2)c(C#N)c(-c2ccccc2)n1,/,19%,/,/,/
O=C(O)CCCCCn1c(SCC(=O)c2ccc(O)c(O)c2)nc2ccsc2c1=O,-3%,?,-13%,79µM*,-5%
COc1ccc(C(=O)n2nc(-c3ccco3)nc2N)cc1,-8%,?,14%,18µM*,-10%
O=C1C(Nc2ccccc2)=CC(c2ccc(O)cc2)N1c1ccccc1 (configuration not stated),6%,-28%,?,/,2%
CCOc1ccc(NCc2nc3ccccc3n2CCOc2ccccc2)cc1,0%,8%,-2%,32µM*,-24%
Cc1cc(NC(=O)CSc2nnc(-c3cccnc3)n2C2CC2)no1,/,-16%,/,/,/
CCCCCC[n+]1c(-c2ccccc2)csc1Nc1ccccc1,1%,-26%,0%,16µM*,-8%
CCc1ccc2nc(-c3ccnn3CC)cc(C(=O)O)c2c1,/,0%,/,/,/
C1CSC2(N1)C1CC3CC(C1)CC2C3 (configuration not stated),0%,?,35µM*,6.3µM*,-9%
Cc1ccc(N/N=C/c2cccc(C(F)(F)F)c2)cc1Cl,/,3.5µM*,/,/,/
CSc1ccccc1-c1n[nH]c(=S)o1,0%,-17%,-21%,6.3µM*,-18%
Cc1cc(NC(=O)C(OC(=O)c2ccc3c(c2)NC(=O)CS3)c2ccccc2)no1 (configuration not stated),/,-42%,/,/,/
O=C(/C=C/c1cccs1)NC1CCCC1,3%,-4%,15%,-8%,1%
COc1ccc(O[C@H]2COCCN(Cc3cccc(OC)c3)C2)cc1,/,41%[176 µM],/,/,/
COc1ccccc1N1CCN(CC(=O)c2ccc3ccn(C(C)=O)c3c2)CC1,-4%,/,?,11µM*,?
O=C(CCS(=O)CCC(=O)NCc1ccccc1)NCc1ccccc1,-6%,28%,13%,50µM*,4%
CCCN1CCN(CC2=C(C(=O)OC)C(c3ccc(C)cc3)NC(=O)N2)CC1 (configuration not stated),/,-29%,/,/,/
COc1ccccc1Nc1nc2c(s1)CCC2,7%,-12%,40µM*,25µM*,-18%
CCc1cc(=O)oc2c(C)c(OC(C)C(=O)NCc3ccncc3)ccc12 (configuration not stated),/,-2%,/,/,/
c1cncc(-c2nc(NCc3cccs3)c3ccccc3n2)c1,-5%,-5%,79µM*!,1%[0.501 µM],0%
CCC(CC)C(=O)Nc1ccccc1C,/,-2%,/,/,/
SMILES,GRP78 ERSR act,12-LOX inh,Sfp inh,G9a inh,VDR inhibitor
Brc1ccc(/C=N/Nc2nc3ccccc3o2)cc1,6%,?,-2%,28µM*,3%
CCOc1cc2c(cc1NC(=O)Cc1ccc(OC)cc1)OC(C)C2 (configuration not stated),/,6%,/,/,/
COC(=O)c1sc(N)c(C#N)c1C,/,4.5µM*,/,/,/
COc1ccc(COc2ccc(C#N)cc2)c(Br)c1OC,/,18%,/,/,/
Cc1ccc(-c2nnc(Nc3ccccc3)c3ccccc23)cc1S(=O)(=O)N1CCN(C)CC1,1%,-26%,/,?,-8%
CC(C)Cn1c(C(C)C)nc([N+](=O)[O-])c1Sc1ccc(Cl)cn1,-6%,?,-3%,?,6%
COCCN=c1scc(-c2ccc3c(c2)NC(=O)CO3)n1/N=C(\C)c1ccc(O)cc1,-3%,?,89µM*,/,-4%
COc1ccc(Cn2c(=O)[nH]c3cc(C(=O)NCCCN4CCCCCC4)ccc3c2=O)cc1,-4%,?,6%,56µM*,-1%
COc1ccc(S(=O)(=O)Nc2c(C(=O)O)[nH]c3ccccc23)cc1,-7%,?,21%,45µM*,-6%
Cc1ccc(CNC(=O)CCS(=O)(=O)c2ccc3c(c2)oc(=O)n3C)cc1,-5%,3%,10%,49%,-13%
Cc1cccc(C(=O)c2c(N)sc3c2CCCC3)c1,-3%,?,45µM*,32µM*,-22%
CC(=O)C1=C(O)C(=O)N(c2ccc(Br)cn2)C1c1ccc(Br)cc1 (configuration not stated),1%,0%,?,56µM*,?
Cc1ccc(C)c(C(=O)C(C)n2cnc3c2c(=O)n(C)c(=O)n3C)c1 (configuration not stated),/,9%,/,/,/
Cc1cccc(C)c1NC(=O)N1CCN(S(C)(=O)=O)CC1,/,9%,/,/,/
Cc1ccc(-n2ncc3c(NCc4ccco4)ncnc32)c(C)c1,-2%,?,0%,50µM*,-6%
O=C(CC1=C2CCCCC2NC1=O)NCC1CCN(Cc2cccc(F)c2)CC1 (configuration not stated),/,11%,/,/,/
CC1CCc2c(sc(N)c2C(N)=O)C1 (configuration not stated),3%,?,-83%,?,?
Cc1nc2c3ccccc3nc(NNC(=O)CCC(=O)N3CCC(C)CC3)n2n1,-2%,21%,6%,79µM*,2%
O=[N+]([O-])c1cccc(C([O-])=C(C(=S)Nc2cccc3ccccc23)[n+]2ccccc2)c1,1%,-37%,/,/,10%
O=C1CC(N2CCC(Cc3ccccc3)CC2)C(=O)N1CCc1ccccc1 (configuration not stated),0%,-5%,56µM*,50µM*,-2%
COc1ccc(/C(C)=N\Nc2nc(-c3ccccc3)cc(=O)[nH]2)cc1,-2%,4%,-4%,8.9µM*,-12%
CC(=O)NC(=O)NC1OC(=O)C(Cl)=C1Cl (configuration not stated),11%,?,-20%,40µM*,2%
CC(C)(C)OC(=O)N[C@@H](Cc1ccccc1)c1nnc(S(=O)(=O)Cc2cccc(F)c2)o1,3%,/,7.9µM*,35µM*,11µM*
COCCCN1C(=O)c2[nH]nc(-c3cc(C)cc(C)c3O)c2C1c1ccc(O)c(OC)c1 (configuration not stated),2%,-18%,-2%,45µM*,-20%
COc1ccc(-c2cc(C(=O)Nc3ccc(C#N)cc3)no2)cc1,-2%,-21%,/,15%[59 µM],2%
